Laboratory results taken from publication PMC7862700, “An all-to-all approach to the identification of sequence-specific readers for epigenetic DNA modifications on cytosine”.

Tests used:
Test in all cases: DAPPL (digital affinity profiling via proximity ligation, sequencing); 10 mM Tris-HCl pH 7.5, 50 mM NaCl, 1 mM DTT, 4% glycerol, room temperature, 30 min; GST-TFs on glutathione beads, 16-mer random dsDNA library, 0.1% formaldehyde crosslink after washing; high values mean tight binding
FLI1 = target: T1, FLI1 (Homo sapiens, UniProt Q01543 1-452); settings: protein: recombinant; tags: N-terminal GST; dsDNA, one strand shown
T1 sequence: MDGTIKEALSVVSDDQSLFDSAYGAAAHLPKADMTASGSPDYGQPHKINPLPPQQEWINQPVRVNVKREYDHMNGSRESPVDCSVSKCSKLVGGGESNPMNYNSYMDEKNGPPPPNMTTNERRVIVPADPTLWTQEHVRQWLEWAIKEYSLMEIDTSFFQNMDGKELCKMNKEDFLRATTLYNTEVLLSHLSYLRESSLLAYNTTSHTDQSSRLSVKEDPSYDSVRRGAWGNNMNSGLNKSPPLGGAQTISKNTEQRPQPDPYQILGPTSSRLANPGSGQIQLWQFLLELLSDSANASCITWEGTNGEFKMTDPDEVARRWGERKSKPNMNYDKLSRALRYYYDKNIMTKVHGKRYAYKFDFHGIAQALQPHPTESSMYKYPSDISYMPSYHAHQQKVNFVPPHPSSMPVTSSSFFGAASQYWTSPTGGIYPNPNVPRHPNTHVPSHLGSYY
Outline: (§1)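 In yeast, human transcription factors were expressed with a GST fusion, then pulled down on glutathione beads and given DNA barcodes. Pooled with a tag-only sample, they were exposed to 200 nmole of a 16-mer random double-stranded DNA library (Tris/NaCl/DTT/glycerol buffer, room temperature, 30 min), washed, crosslinked with 0.1% formaldehyde, proximity-ligated using BsaI/T4 ligase for 1 h at 37 °C, PCR-amplified and read on an Illumina NextSeq500. Each hexamer's frequency of reads for a factor, divided by the matching frequency for the tag-only sample, gives the binding signal.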

ELK1 = target: T2, ELK1 (Homo sapiens, UniProt P19419 1-428); settings: protein: recombinant; tags: N-terminal GST; dsDNA, one strand shown
T2 sequence: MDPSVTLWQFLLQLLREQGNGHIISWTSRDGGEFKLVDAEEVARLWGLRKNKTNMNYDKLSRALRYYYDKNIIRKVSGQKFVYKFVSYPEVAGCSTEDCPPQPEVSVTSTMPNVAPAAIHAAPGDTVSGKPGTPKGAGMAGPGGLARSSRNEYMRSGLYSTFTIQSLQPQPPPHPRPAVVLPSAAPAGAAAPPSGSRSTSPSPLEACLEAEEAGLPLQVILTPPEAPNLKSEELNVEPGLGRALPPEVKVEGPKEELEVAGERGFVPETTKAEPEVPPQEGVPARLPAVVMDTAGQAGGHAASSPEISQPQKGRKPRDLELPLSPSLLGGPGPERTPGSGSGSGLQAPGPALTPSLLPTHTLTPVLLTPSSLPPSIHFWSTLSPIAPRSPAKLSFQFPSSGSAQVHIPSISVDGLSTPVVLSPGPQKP
Outline: as §1

GABPA = target: T3, GABPA (Homo sapiens, UniProt Q06546 1-454); settings: protein: recombinant; tags: N-terminal GST; dsDNA, one strand shown
T3 sequence: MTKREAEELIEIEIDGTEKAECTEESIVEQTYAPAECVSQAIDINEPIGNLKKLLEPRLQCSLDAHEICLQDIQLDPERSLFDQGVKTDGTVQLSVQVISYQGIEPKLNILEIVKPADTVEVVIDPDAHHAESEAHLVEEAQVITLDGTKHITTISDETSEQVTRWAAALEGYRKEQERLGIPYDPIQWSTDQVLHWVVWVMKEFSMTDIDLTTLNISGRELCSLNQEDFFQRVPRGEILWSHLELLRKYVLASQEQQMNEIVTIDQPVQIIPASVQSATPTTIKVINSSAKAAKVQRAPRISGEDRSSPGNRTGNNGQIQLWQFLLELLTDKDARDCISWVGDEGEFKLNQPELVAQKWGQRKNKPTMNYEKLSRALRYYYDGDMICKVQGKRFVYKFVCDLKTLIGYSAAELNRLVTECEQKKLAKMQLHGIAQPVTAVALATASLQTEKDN
Outline: as §1

ERG = target: T4, ERG (Homo sapiens, UniProt P11308 1-479); settings: protein: recombinant; tags: N-terminal GST; dsDNA, one strand shown
T4 sequence: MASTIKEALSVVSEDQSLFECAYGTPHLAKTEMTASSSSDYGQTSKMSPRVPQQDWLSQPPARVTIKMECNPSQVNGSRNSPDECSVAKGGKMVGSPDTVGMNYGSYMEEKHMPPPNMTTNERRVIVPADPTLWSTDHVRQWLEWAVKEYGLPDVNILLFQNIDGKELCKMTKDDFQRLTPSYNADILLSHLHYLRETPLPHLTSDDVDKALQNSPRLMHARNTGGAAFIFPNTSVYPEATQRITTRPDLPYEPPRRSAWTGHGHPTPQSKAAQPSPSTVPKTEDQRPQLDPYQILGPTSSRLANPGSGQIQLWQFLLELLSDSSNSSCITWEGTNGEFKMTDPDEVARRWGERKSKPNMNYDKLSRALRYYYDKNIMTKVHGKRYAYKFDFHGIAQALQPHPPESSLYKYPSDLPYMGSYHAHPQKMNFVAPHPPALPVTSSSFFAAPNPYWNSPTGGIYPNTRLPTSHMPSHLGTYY
Outline: as §1

ELF1 = ELF1 (Homo sapiens, UniProt P32519 1-619); settings: protein: recombinant; tags: N-terminal GST; dsDNA, one strand shown
Outline: as §1

EHF = target: T5, EHF (Homo sapiens, UniProt Q9NZC4 1-300); settings: protein: recombinant; tags: N-terminal GST; dsDNA, one strand shown
T5 sequence: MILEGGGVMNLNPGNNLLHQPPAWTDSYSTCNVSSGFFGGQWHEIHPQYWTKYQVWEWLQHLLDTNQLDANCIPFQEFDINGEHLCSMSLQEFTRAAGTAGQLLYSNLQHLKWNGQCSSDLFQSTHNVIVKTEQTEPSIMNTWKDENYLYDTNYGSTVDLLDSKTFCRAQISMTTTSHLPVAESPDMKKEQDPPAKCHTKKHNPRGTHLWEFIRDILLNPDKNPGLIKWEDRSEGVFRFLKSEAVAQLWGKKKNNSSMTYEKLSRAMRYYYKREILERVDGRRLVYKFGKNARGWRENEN
Outline: as §1

SPI1 = SPI1 (Homo sapiens, UniProt P17947 1-270); settings: protein: recombinant; tags: N-terminal GST; dsDNA, one strand shown
Outline: as §1

SPIB = SPIB (Homo sapiens, UniProt Q01892 1-262); settings: protein: recombinant; tags: N-terminal GST; dsDNA, one strand shown
Outline: as §1

ELK3 = target: T6, ELK3 (Homo sapiens, UniProt P41970 1-407); settings: protein: recombinant; tags: N-terminal GST; dsDNA, one strand shown
T6 sequence: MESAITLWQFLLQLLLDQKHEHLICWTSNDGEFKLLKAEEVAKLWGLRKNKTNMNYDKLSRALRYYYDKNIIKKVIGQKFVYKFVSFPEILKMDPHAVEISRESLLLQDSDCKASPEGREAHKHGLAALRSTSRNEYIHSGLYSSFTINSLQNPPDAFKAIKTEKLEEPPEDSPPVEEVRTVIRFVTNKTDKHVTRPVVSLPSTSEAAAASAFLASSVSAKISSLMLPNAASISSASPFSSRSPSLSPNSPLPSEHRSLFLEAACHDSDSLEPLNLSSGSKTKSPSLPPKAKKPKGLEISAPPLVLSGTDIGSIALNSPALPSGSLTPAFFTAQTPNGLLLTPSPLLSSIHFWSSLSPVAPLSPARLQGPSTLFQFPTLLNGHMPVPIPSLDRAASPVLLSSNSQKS
Outline: as §1

FEV = target: T7, FEV (Homo sapiens, UniProt Q99581 1-238); settings: protein: recombinant; tags: N-terminal GST; dsDNA, one strand shown
T7 sequence: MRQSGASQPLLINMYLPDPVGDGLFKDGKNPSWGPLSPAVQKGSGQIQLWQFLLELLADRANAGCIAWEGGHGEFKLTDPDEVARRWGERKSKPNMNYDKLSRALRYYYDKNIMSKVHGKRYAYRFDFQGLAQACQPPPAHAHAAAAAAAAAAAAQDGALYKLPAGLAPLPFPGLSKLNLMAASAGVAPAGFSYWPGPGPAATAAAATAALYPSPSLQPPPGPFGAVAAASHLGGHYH
Outline: as §1

ETV5 = ETV5 (Homo sapiens, UniProt P41161 1-510); settings: protein: recombinant; tags: N-terminal GST; dsDNA, one strand shown
Outline: as §1

HSF1 = HSF1 (Homo sapiens, UniProt Q00613 1-529); settings: protein: recombinant; tags: N-terminal GST; chain copies: 3; dsDNA, one strand shown
Outline: as §1

SPIC = target: T8, SPIC (Homo sapiens, UniProt Q8N5J4 1-248); settings: protein: recombinant; tags: N-terminal GST; dsDNA, one strand shown
T8 sequence: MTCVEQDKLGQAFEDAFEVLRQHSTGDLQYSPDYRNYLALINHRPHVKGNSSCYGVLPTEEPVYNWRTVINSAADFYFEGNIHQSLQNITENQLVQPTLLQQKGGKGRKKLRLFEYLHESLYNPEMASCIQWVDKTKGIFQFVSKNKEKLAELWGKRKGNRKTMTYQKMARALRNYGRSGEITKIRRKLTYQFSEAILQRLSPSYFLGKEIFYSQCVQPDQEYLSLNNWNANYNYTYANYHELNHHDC
Outline: as §1

ELF4 = ELF4 (Homo sapiens, UniProt Q99607 1-663); settings: protein: recombinant; tags: N-terminal GST; dsDNA, one strand shown
Outline: as §1

ELK4 = target: T9, ELK4 (Homo sapiens, UniProt P28324-2 1-405); settings: protein: recombinant; tags: N-terminal GST; dsDNA, one strand shown
T9 sequence: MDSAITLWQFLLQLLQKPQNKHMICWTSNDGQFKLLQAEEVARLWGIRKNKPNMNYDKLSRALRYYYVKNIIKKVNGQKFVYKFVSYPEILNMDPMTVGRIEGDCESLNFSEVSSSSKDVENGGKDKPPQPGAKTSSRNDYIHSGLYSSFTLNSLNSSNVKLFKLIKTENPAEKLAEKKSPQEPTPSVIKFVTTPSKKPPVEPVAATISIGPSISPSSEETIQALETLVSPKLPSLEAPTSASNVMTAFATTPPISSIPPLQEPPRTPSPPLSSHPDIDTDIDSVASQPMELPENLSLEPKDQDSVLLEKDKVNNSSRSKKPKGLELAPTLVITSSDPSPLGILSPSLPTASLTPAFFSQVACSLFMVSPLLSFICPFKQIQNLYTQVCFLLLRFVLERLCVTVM
Outline: as §1

ETV2 = target: T10, ETV2 (Homo sapiens, UniProt O00321 1-342); settings: protein: recombinant; tags: N-terminal GST; dsDNA, one strand shown
T10 sequence: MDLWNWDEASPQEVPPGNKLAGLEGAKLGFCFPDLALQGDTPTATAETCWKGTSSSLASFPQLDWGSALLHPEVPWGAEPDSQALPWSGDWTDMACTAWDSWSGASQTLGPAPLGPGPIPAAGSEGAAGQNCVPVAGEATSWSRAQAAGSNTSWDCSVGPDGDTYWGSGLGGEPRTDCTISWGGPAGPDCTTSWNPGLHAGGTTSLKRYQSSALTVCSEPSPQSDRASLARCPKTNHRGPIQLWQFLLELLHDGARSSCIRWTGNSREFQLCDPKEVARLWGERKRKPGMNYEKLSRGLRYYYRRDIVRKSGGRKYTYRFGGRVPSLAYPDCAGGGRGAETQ
Outline: as §1

ELF3 = target: T11, ELF3 (Homo sapiens, UniProt P78545 1-371); settings: protein: recombinant; tags: N-terminal GST; dsDNA, one strand shown
T11 sequence: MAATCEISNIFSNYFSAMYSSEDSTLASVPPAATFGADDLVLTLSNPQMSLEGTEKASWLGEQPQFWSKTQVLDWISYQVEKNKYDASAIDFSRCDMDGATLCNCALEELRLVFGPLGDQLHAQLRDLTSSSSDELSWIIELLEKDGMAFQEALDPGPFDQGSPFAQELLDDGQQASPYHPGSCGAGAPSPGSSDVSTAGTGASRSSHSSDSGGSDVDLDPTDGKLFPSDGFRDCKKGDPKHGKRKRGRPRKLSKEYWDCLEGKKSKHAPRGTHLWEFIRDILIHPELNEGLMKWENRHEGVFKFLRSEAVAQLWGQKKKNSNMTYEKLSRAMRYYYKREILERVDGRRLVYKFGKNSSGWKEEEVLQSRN
Outline: as §1

ETV1 = ETV1 (Homo sapiens, UniProt P50549 1-477); settings: protein: recombinant; tags: N-terminal GST; dsDNA, one strand shown
Outline: as §1

Sequence of ELF1 (P32519 whole entry): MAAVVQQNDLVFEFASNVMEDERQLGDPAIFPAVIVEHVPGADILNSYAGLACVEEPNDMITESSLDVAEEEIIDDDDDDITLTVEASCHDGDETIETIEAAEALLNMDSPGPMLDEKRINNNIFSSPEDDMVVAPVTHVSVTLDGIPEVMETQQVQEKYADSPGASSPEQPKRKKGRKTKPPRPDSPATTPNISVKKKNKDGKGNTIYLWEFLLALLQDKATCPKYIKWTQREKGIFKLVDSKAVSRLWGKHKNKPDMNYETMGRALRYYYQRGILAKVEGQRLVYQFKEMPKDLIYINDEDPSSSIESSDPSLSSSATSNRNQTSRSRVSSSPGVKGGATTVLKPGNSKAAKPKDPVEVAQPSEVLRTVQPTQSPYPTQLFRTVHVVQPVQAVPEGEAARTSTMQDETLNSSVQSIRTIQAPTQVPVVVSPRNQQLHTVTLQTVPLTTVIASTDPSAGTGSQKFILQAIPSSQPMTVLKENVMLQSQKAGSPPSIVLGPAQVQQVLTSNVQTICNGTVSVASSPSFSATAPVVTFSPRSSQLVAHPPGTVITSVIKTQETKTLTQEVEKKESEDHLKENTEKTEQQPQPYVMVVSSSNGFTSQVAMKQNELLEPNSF
Sequence of ETV5 (P41161 whole entry): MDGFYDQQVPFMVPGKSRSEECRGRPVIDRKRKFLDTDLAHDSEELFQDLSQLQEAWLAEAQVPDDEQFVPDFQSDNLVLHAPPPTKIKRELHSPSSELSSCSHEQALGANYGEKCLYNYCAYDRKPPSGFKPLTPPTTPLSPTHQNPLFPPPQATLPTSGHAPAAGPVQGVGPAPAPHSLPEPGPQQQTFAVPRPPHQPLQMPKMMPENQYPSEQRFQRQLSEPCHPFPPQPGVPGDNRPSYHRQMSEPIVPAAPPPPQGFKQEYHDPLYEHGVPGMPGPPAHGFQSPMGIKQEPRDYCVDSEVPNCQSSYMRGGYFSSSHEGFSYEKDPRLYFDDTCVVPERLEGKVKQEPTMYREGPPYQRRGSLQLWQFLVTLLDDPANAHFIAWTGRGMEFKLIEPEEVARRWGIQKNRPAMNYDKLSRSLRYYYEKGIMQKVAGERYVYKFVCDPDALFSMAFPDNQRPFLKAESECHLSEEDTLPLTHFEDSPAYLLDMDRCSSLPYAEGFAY
Sequence of SPIB (Q01892 whole entry): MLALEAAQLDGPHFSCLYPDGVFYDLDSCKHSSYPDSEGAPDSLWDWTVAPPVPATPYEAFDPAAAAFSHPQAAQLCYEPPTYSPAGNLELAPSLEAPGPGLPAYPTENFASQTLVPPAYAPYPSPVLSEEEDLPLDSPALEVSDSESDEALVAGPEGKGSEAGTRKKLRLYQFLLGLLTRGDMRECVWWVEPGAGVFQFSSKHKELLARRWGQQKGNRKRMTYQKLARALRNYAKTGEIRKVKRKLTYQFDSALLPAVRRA
Sequence of ETV1 (P50549 whole entry): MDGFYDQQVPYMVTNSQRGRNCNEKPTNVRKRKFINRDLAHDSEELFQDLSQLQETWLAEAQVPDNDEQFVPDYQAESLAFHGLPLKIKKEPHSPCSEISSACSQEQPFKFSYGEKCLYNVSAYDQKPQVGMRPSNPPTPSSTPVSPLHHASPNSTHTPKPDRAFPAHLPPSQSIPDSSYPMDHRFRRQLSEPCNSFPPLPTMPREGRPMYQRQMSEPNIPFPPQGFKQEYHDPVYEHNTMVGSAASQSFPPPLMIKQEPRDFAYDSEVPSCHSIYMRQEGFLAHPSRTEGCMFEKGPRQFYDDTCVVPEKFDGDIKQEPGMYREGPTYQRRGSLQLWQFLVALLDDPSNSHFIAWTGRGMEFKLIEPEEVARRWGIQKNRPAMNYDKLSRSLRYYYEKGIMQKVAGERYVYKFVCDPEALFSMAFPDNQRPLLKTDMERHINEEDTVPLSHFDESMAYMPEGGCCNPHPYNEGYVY
Sequence of ELF4 (Q99607 whole entry): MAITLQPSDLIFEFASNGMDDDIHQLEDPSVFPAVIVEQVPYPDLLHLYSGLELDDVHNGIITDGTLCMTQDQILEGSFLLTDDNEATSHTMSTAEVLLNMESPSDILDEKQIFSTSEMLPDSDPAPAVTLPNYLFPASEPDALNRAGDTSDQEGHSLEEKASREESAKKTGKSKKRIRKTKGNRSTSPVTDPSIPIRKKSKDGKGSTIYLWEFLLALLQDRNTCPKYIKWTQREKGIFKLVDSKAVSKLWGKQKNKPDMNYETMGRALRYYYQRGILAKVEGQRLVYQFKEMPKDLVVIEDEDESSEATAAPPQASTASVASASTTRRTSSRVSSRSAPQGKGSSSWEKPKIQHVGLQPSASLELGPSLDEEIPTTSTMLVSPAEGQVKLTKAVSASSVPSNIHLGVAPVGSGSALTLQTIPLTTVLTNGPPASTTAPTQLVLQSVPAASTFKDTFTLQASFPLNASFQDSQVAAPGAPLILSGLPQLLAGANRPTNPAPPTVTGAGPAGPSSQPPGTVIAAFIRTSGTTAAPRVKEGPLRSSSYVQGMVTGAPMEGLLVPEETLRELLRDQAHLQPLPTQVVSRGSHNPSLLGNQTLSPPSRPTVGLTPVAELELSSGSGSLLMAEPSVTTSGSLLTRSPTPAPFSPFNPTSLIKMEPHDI
Sequence of HSF1 (Q00613 whole entry): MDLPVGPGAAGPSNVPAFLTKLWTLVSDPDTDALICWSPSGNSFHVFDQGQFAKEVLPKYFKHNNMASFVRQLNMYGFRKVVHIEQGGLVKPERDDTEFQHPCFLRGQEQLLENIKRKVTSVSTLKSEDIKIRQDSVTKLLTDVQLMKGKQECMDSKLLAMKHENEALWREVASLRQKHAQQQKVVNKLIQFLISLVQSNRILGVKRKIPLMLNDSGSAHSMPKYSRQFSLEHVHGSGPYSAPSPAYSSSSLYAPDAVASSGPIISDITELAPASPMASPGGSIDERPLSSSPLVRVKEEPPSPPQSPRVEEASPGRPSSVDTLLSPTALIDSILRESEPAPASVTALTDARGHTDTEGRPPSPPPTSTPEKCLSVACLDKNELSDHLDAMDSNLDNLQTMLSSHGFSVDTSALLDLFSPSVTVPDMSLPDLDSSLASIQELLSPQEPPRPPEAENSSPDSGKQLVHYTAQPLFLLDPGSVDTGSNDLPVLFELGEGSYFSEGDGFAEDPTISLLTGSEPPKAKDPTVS

AACATG
binding signal (FLI1): 1.24 fold enrichment (6-mer frequency, TF over GST control)
binding signal (ELK1): 1.21 fold enrichment (6-mer frequency, TF over GST control)
binding signal (GABPA): 1.15 fold enrichment (6-mer frequency, TF over GST control)
binding signal (ERG): 1.16 fold enrichment (6-mer frequency, TF over GST control)
binding signal (ELF1): 1.22 fold enrichment (6-mer frequency, TF over GST control)
binding signal (EHF): 1.05 fold enrichment (6-mer frequency, TF over GST control)
binding signal (SPI1): 1.15 fold enrichment (6-mer frequency, TF over GST control)
binding signal (SPIB): 1.16 fold enrichment (6-mer frequency, TF over GST control)
binding signal (ELK3): 1.19 fold enrichment (6-mer frequency, TF over GST control)
binding signal (FEV): 1.1 fold enrichment (6-mer frequency, TF over GST control)
binding signal (ETV5): 1.23 fold enrichment (6-mer frequency, TF over GST control)
binding signal (HSF1): 1.1 fold enrichment (6-mer frequency, TF over GST control)
binding signal (SPIC): 1.28 fold enrichment (6-mer frequency, TF over GST control)
binding signal (ELF4): 1.23 fold enrichment (6-mer frequency, TF over GST control)
binding signal (ELK4): 1.25 fold enrichment (6-mer frequency, TF over GST control)
binding signal (ETV2): 1.19 fold enrichment (6-mer frequency, TF over GST control)
binding signal (ELF3): 1.26 fold enrichment (6-mer frequency, TF over GST control)
binding signal (ETV1): 1.13 fold enrichment (6-mer frequency, TF over GST control)
